Bioassay records from PubChem BioAssay.
Hits are enriched below; roughly 0.47% of the tested compounds scored in any of these assays.
UDG counterscr – UDG inhibition counter-screen | 0.14% of 91,000 active | Potency, µM (highest dose often 115 µM), actives largely listed as inhibitors | AID 1347430 | FRET deamination/UDG coupled assay, UDG read, 4 h; further: nearly all actives have a fitted effect of over 65% in size
AID inh – inhibitors of human activation induced cytidine deaminase; AID deamination FRET fluorescence, UDG-coupled, 4 h; Q9GZX7; 0.32% of 91,000 active; Potency, µM (doses to about 115 µM), most hits filed as inhibitors; further: nearly all actives have a fitted effect of over 25% in size
Target sequence (Q9GZX7 whole entry, looked up): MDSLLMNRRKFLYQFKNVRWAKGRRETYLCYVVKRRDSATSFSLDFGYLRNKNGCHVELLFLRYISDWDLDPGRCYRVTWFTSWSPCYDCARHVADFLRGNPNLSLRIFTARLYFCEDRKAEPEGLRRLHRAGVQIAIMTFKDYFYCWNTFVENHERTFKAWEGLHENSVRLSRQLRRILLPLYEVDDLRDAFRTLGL
Large screens that a line does not name were inactive; ! = not active in a repeat. The call rests on the fitted dose curve; in most records, active means well fitted curve in the direction sought with a large enough effect; inconclusive means small, poorly fitted or top-dose-only effect, or another doubt; inactive means no such curve, though single readings can be large; an effect the other way counts as inactive or inconclusive.

CCCCNC(=S)Nc1cccc(Cl)c1	none
N#Cc1ccc(-c2csc(-c3ccncc3)n2)cc1	none
Cc1ccc(/C=N/Nc2ccnc3cc(Cl)ccc23)s1	none
O=C(c1ccc(-n2cnnn2)cc1)N(CCc1cccs1)Cc1cccs1	none
COc1ccc2c(c1)Cc1sc(NC(=O)c3cccc(Cl)c3)nc1-2	none
O=C(Nc1nc(-c2ccccc2)cs1)c1ccc(Cl)c(N2CCCC2=O)c1	none
Cc1ccc(-n2c(SCc3nc(-c4ccc(Cl)cc4)no3)nnc2-c2ccncc2)cc1	UDG counterscr inconclusive, AID inh 35µM
CCOc1ccc(-c2nc(CSCC(=O)N3CCN(c4ccc(F)cc4)CC3)c(C)o2)cc1	none
Cc1ccccc1Cc1c(C)nc2nc(SCC(=O)NCCc3ccc(Cl)cc3)nn2c1C	AID inh inconclusive
CC(C)(C)c1ccc(S(=O)(=O)N2CCC(c3ccncc3)CC2)cc1	AID inh inconclusive
O=C(Cn1ccc2c(Br)cccc21)NCCCO	none
CC(C)(C)OC(=O)N1CCC(c2c(C(=O)N3CCC(c4ccccc4)C3)cnn2-c2cccc(Cl)c2)CC1 (stereo not given)	UDG counterscr inconclusive, AID inh 40µM
Cc1cc2nc(/C(C#N)=C/c3cccc(C(F)(F)F)c3)[nH]c2cc1C	none
Cc1cc2c(s1)CCc1cc(C(=O)NC3CCCC3)sc1-2	none
COc1ccc(-c2nn(C)c3sc(C(=O)N4CCN(c5cccc(Cl)c5)CC4)cc23)cc1OC	UDG counterscr inconclusive, AID inh 79µM
CCOc1ccc(NC(=O)CSc2nc(-c3ccc(OC)cc3)nc3c2Cc2c(CO)cnc(C)c2O3)cc1	none
Cc1cccc(Cn2c(-c3ccccc3)nc3ccccc32)c1	AID inh inconclusive
CCOC(=O)c1c(C)oc2nc(C)nc(N3CCN(c4ccccc4)CC3)c12	none
Cc1cccc(-c2nc(Nc3ccc(C(=O)O)cc3)c3ccccc3n2)c1	none
COc1ccccc1OCCCSc1nc(-c2ccc(C(C)(C)C)cc2)nc2cc(=O)[nH]n12	AID inh inconclusive
Cc1cc(S(=O)(=O)C(CNC(=O)COc2ccccc2)c2cccs2)ccc1F (stereo not given)	none
CC(=O)N1CCc2c(sc3c2c(=O)n(Cc2ccccc2)c(=O)n3Cc2ccccc2Cl)C1	AID inh 22µM
Cc1ccc(C)c(N2CCN(C(=O)c3cccn4c(=O)c5ccccc5nc34)CC2)c1	none
CNc1oc(-c2ccc(Cl)cc2)nc1S(=O)(=O)c1ccc2c(c1)OCCO2	none
COc1ccc(C(=O)N(Cc2ccco2)Cc2ccc(C)o2)cc1	none
N#CCc1nc(-c2ccc3c(c2)OCCO3)cs1	UDG counterscr inconclusive
OCCCc1nc2ccccc2s1	none
O=C(Nc1cccc(C(F)(F)F)c1)C1CCN(S(=O)(=O)c2cccs2)CC1	UDG counterscr 79.4µM, AID inh inconclusive
Cc1cc(C)c2c(-n3cccc3)c(C(=O)NCC(C)c3ccccc3)sc2n1 (stereo not given)	AID inh inconclusive
COc1ccc(Nc2ncc3c(n2)CCN(Cc2cc(Br)cs2)C3)c(OC)c1	UDG counterscr 89.1µM, AID inh inconclusive
Cc1cc(C)nc(-n2nc(C)c3c2N(Cc2ccccc2)C(=O)CC3c2ccccc2)n1 (stereo not given)	none
O=C(Nc1ccc(F)cc1)c1cc(-c2ccco2)on1	none
Cc1oc(-c2ccccc2Cl)nc1CS(=O)(=O)CC(=O)NC(C)CCc1ccccc1 (stereo not given)	AID inh 20µM
COc1ccc(S(=O)(=O)N2CCn3cccc3C2c2cccs2)cc1C (stereo not given)	none
CCOc1ccc2nc(C)cc(Nc3ccccc3OCC)c2c1	UDG counterscr inconclusive, AID inh 79µM
CCOc1ccc(NC(=O)CN(c2ccc(Cl)cc2C)S(=O)(=O)c2ccccc2)cc1	UDG counterscr 89.1µM, AID inh inconclusive
CC(C)(C)c1ccc(C(=O)N2CCN(C/C=C/c3ccccc3)CC2)cc1	none
CCC(CO)NC(=S)Nc1cccc(C)c1 (stereo not given)	none
COc1ccccc1CN1CCC(CNC(=O)c2cnn(-c3ccc(Cl)cc3)c2C2CCN(C(=O)OC(C)(C)C)CC2)CC1	UDG counterscr inconclusive, AID inh 45µM
CCCN(CCC)CC(O)Cn1cc(/C=C/C(=O)c2ccc(OCC)cc2)c2ccccc21 (stereo not given)	AID inh 35.5µM
Cc1ccc(OCCCSc2nc(-c3ccc(C(C)(C)C)cc3)nc3cc(=O)[nH]n23)cc1C	UDG counterscr inconclusive, AID inh 45µM
CCOC(=O)c1c(C)oc2nc(C)nc(N3CCN(c4cccc(C(F)(F)F)c4)CC3)c12	AID inh 14.1µM
Cc1cccc(NC(=O)CCN2CCN(Cc3cccc4ccccc34)CC2)c1	UDG counterscr 79.4µM, AID inh inconclusive
CCc1c(C)sc(NC(=O)C2CC2)c1C#N	none
COc1ccc(-n2c(=O)c3c4c(sc3n(Cc3ccc(C(C)(C)C)cc3)c2=O)CCC4)c(OC)c1	UDG counterscr inconclusive, AID inh 35.5µM
CCCSc1n[nH]c2nc3c(c(=O)n12)C(C)(CC)Cc1ccccc1-3 (stereo not given)	none
CCCCC(=O)Nc1cc(C(=O)OCc2cc(=O)n3oc(C)cc3n2)ccc1OC	none
COc1cccc(CNC(=O)c2ccc3c(=O)n4nc(Nc5ccccc5)sc4nc3c2)c1	none
Cc1nc2nc(SCC(=O)NCCc3ccc(Cl)cc3)nn2c(C)c1Cc1ccccc1Cl	AID inh 35.5µM
O=C(O)c1ccc(-n2c(/C=C\c3ccc(O)cc3)nc3ccccc3c2=O)cc1	none
O=C(Nc1cccnc1)c1cc(-c2ccncc2)nc2ccccc12	none
Fc1ccccc1Cn1c(-c2ccccc2)nc2ccccc21	UDG counterscr inconclusive, AID inh 44.7µM
Cc1ccc(C)c(Nc2nn3c(=O)c4ccc(C(=O)NCc5cccs5)cc4nc3s2)c1	AID inh 40µM
N#C/C(=C\c1ccc(-c2ccc(Cl)c(C(=O)O)c2)o1)c1nc2ccccc2[nH]1	AID inh 28µM
Cc1ccc(OCCn2c(C3CC(=O)N(Cc4ccc(F)cc4)C3)nc3ccccc32)c(C)c1 (stereo not given)	UDG counterscr inconclusive, AID inh 35µM
COc1cccc(CNC(=O)c2oc3c(c2C)-c2nn(Cc4cccc(Cl)c4)cc2CC3)c1OC	AID inh 79µM
Cc1cc(C(=O)OCC(=O)Nc2cc(F)ccc2F)c2ccccc2n1	none
Cc1ccccc1-c1nc(C#N)c(NCCN(C)C)o1	none
Cc1ccc(C2CCN(C(=O)c3cnn(-c4ccc(C)cc4)c3C3CCN(C(=O)OC(C)(C)C)CC3)C2)cc1 (stereo not given)	none
Cc1ccc(CCNC(=O)c2sc3ncccc3c2-n2cccc2)cc1	none
Cc1oc(-c2ccc(Cl)cc2)nc1CS(=O)CC(=O)N1CCN(c2cccc(C(F)(F)F)c2)CC1 (stereo not given)	AID inh inconclusive
COc1ccc(CNC(=O)c2csc(NC(C)C)n2)cc1	none
COc1ccccc1C(=O)Nc1ccc(C(=O)OCc2cc(=O)n3nc(C)sc3n2)cc1	AID inh 28µM
Cc1cccc(C)c1OCCCCn1c(C2CC(=O)N(c3ccc(F)cc3)C2)nc2ccccc21 (stereo not given)	UDG counterscr 79.4µM, AID inh inconclusive
Cc1ccc2nc(NC(=O)CCc3ncc(-c4ccccc4Cl)o3)sc2c1	none
Cc1ccc(C(=O)COC(=O)c2ccccc2C(=O)c2ccc(-c3ccccc3)cc2)cc1	none
COc1ccc(-c2nc3c(c(SCC(=O)Nc4cccc(O)c4)n2)Cc2c(CO)cnc(C)c2O3)cc1	AID inh 45µM
COc1cccc(NC(=O)CCN2CCN(c3ccccc3)CC2)c1	none
